Compound activity (PubChem)
MITF TRPM1 inh: inhibitors of MITF-dependent TRPM1 promoter reporter, primary screen, cell-based, SK-MEL-5, single point, luciferase; SK-MEL-5 TRPM1 promoter luciferase, 24 h; inhibition, % at 12.5 µM; 0.83% of 330,000 active; AID 488899, 2010;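 active means mean inhibition across replicates of 60% or more, whatever share of single replicates reaches that level; inconclusive means some that reach 60%, reason not given; inactive means mean inhibition across replicates below 60%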
Shn3 3UTR inh: reduction of Shn3 3'UTR firefly luciferase signal, primary screen, Schnurri-3 inhibitor project, cell-based, Clone20 osteoblasts, set 2 | 0.52% of 360,000 active | Clone20 osteoblast Shn3 3'UTR firefly luciferase, 24 h | inhibition, % at 12.5 µM | AID 588674, 2011;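 active means mean inhibition of at least 75% with every replicate also reaching 75%; inconclusive means mean inhibition at least 75% but some replicate below; inactive means mean inhibition below 75%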;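 further: 0% = median of neutral control wells and 100% = pilot-screen positive control compound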
EBV LMP1 NFkB: EBV LMP1-driven NF-kappaB luciferase reporter inhibitors, primary screen, cell-based, luminescence, single point. LMP1-induced NF-kappaB luciferase reporter cells. inhibition, % at 12.5 µM. AID 504558, 2011. 0.69% of 350,000 active; in the data active means inhibition above about 41%; inconclusive means no clear call, values can overlap the other calls;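 further: 0% = neutral control wells and 100% = reference inhibitor control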
PAX8 reporter: inhibitors of PAX8-driven TPO luciferase reporter, primary screen, RMG-I cells, single concentration; SteadyGlo, 24 h; inhibition, % at 12.6 µM; 1.2% of 360,000 active; AID 652154, 2013;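 active means mean replicate inhibition at least 60% with every replicate also reaching 60%; inconclusive means only one of the two criteria is met; inactive means mean below 60% and not all replicates reaching 60%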;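 further: luciferase light reporting Pax8 driven TPO promoter activity; plate controls were median of neutral control wells for no effect and mitoxantrone controls for full effect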
aSyn UTR inh: MLPCN primary screen, SNCA 5' untranslated region; alpha-synuclein 5'UTR reporter, inhibitor activity; inhibition, % (tested at 7.5 µM); 0.82% of 300,000 active; in the data active means inhibition above about 60%; inconclusive means no clear call, values can overlap the other calls;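 further: H4 neuroglioblastoma cells stably carrying SNCA 5'UTR luciferase fusion; 0% = DMSO wells and 100% = positive control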
Starred values were filed as active, the others as inactive; ? = inconclusive; nt = no result given. Compounds with a hit are over-represented: about 2.1% of the library has one in this group of screens.

SMILES	MITF TRPM1 inh	Shn3 3UTR inh	EBV LMP1 NFkB	PAX8 reporter	aSyn UTR inh
O=C(NN=Cc1ccc(N(CCCl)CCCl)cc1Cl)c1cccnc1	2	6	78*	-19	nt
COc1ccc(CC[n+]2cc(/N=C(\C)[O-])on2)cc1OC	3	-16	1	nt	12
O=C1CN=C(c2ccccc2)c2oc3ccc(Br)cc3c2N1	9	-8	4	nt	-13
Cc1cccc(N2CCN(CCc3ccccc3)CC2)c1C	3	3	-2	nt	19
C=C1C(C)C2C(Cc3ccccc3)NC(=O)C23OC(=O)/C=C/C(O)CCCC(C)C/C=C/C3C1O (configuration not stated)	-4	65	0	93*	nt
CCN1C[C@]2(CO)CC[C@H](OC)[C@@]34C5C[C@H]6[C@H](OC)C5[C@](O)(C[C@H]6OC)[C@@H](C(OC)C23)[C@@H]14 (some centres not stated)	-1	4	-3	nt	-8
O=C(c1ccc(CNS(=O)(=O)c2ccccc2)cc1)N1CCC2(CC1)OCCO2	1	8	-3	nt	nt
CCOC(=O)Cn1cc(C(=O)c2ccccc2F)c2ccccc21	0	2	5	6	20
C[N+](C)(C)CC#CCOC(=O)Nc1cccc(Cl)c1	0	-3	82*	-1	2
C=C(C)CSc1nnc([C@@H](N)Cc2c[nH]c3ccccc23)o1	3	-7	-3	nt	0
CN1[C@@H]2Cn3c(cccc3=O)[C@H]1[C@@H](C(=O)NCC1CC1)[C@@H]2CO	nt	nt	nt	-8	nt
CC(C)(C)c1ccc(O)c(CN2CCN(c3ccccc3)CC2)c1	-1	13	3	-9	-9
CCOP(=O)(CCP(=O)(OCC)OCC)OCC.C[CH2][Sn]([Cl])([Cl])[CH2]C	85*	48	-2	93*	nt
CC1CC(OC(=O)c2ccccc2)CC(C)N1C (configuration not stated)	12	-4	4	0	-5
Nc1ncnc2c1ccn2[C@@H]1O[C@H](CO)[C@@H](O)[C@H]1O	nt	96*	92*	nt	107*
CC(C)OC12Oc3ccccc3C=C1N1CCC2CC1 (configuration not stated)	-1	-5	2	nt	20
CCC(=NCc1cccnc1)c1c(O)n(Cc2ccccc2)c(=O)[nH]c1=O	5	-2	5	16	27
O=C(COc1ccc(Cl)cc1)NCCc1cnc[nH]1	-2	-3	3	-8	4
CCOc1ccc(N=Cc2c(O)n(C(C)(C)C)c(=O)[nH]c2=O)cc1	-29	14	2	nt	-7
O=C(Cc1ccccc1)N1CCCCN2[C@H](C1)[C@H](c1ccc(C#Cc3ccccc3)cc1)[C@@H]2CO	nt	nt	nt	26	nt
CCN(CC)c1ccc(/C=C/[N+](=O)[O-])cc1	16	16	3	-14	-47
C[N+]1(C)[C@@H]2CC[C@H]1CC(OC(=O)C(c1ccccc1)c1ccccc1)C2 (some centres not stated)	1	-12	-2	-13	13
CCCCCCC[n+]1ccc(-c2cc[n+](CCCCCCC)cc2)cc1	-6	76	2	86*	92*
CC(/C=C(\C)Nc1ccccc1)=Nc1ccccc1	-1	-23	-7	0	-44
CCC(c1ccc(C)cc1)N1C(=O)C2C3CCC(O3)C2C1=O (configuration not stated)	1	-8	0	10	nt
SMILES	MITF TRPM1 inh	Shn3 3UTR inh	EBV LMP1 NFkB	PAX8 reporter	aSyn UTR inh
NC(=S)c1cn(C2OC(CO)C(O)C2O)c2ncnc(N)c12 (configuration not stated)	82*	97*	4	108*	105*
COC(=O)C1=C(C(=O)OC)C2c3ccccc3C1c1ccccc12	-3	1	4	0	nt
CC(=O)c1c(C)n(C2CCCCC2)c2ccc(O)cc12	14	14	70*	-12	18
CCCCCCN1CCN(c2ccccc2Cl)CC1	-7	19	1	-8	19
C(#CCN1CCCCC1)COCc1ccccc1	8	-6	-6	-12	-22
Cc1cc(-c2ccccc2)cc(-c2ccccc2)[n+]1CCc1ccccc1	65*	76	9	85*	4
COc1ccc(C(=O)N/N=C/C23CC[C@@H](O)CC2(O)CC[C@@H]2[C@@H]3CCC3(C)C(C4=CC(=O)OC4)CCC23O)cc1 (some centres not stated)	41	-1	-9	-16	89*
CCCc1nc2ccc(Br)cc2c(=O)n1-c1ccc([N+](=O)[O-])c(C(F)(F)F)c1	32	93*	44*	93*	-41
O=C(Cc1ccncc1)N1CCCCN2[C@H](C1)[C@H](c1ccc(C#Cc3ccccc3F)cc1)[C@@H]2CO	nt	nt	nt	77*	nt
c1ccc2c[n+](CCCCCCCCCC[n+]3ccc4ccccc4c3)ccc2c1	nt	nt	nt	81*	nt
CN(C)c1ccc(C(=O)N/N=C/C23CC[C@@H](O)CC2(O)CC[C@@H]2[C@@H]3CCC3(C)C(C4=CC(=O)OC4)CCC23O)cc1 (some centres not stated)	75*	nt	-9	-2	95*
COC(=O)C1=C(c2cc3ccccc3o2)C[C@@H]2CC[C@H]1N2C(=O)N1CCCCC1	39	36	14	29	66*
CCOc1ccc(N)cc1	-13	-3	0	-3	nt
COc1cccc(CNC2CN3CCC2CC3)c1OC (configuration not stated)	0	-2	-3	nt	19
CC1CN(C(=O)CCC(=O)N2CCC3(CC2)OCCO3)c2cc(Cl)ccc2O1 (configuration not stated)	-2	-23	0	11	-8
CC(=O)Nc1ccc(OC(=O)N2CCCCC2)cc1	7	9	3	nt	69*
COC1CC(OC2CCC3(C)C(CCC4C3CCC3(C)C(C5=CC(=O)OC5)C(OC(C)=O)CC43O)C2)OC(C)C1OC1OC(COC2OC(CO)C(O)C(O)C2O)C(O)C(O)C1O (configuration not stated)	nt	nt	nt	nt	115*
C/C=C(\C)C(=O)N[C@@H](c1ccccc1)[C@@H](O)C(=O)O[C@H]1C[C@@]2(O)[C@@H](OC(=O)c3ccccc3)C3[C@](C)(C(=O)[C@H](OC(C)=O)C(=C1C)C2(C)C)[C@@H](O)C[C@H]1OC[C@@]31OC(C)=O (some centres not stated)	nt	24	nt	nt	104*
Cc1[nH]nc2ccc(-c3cncc(OC[C@@H](N)Cc4c[nH]c5ccccc45)c3)cc12	91*	96*	90*	nt	nt
CC12CC[C@H]3[C@@H](CCC4(O)C[C@H](O)CCC34/C=N/NC(=O)c3ccccc3F)C1(O)CCC2C1=CC(=O)OC1 (some centres not stated)	-15	nt	2	-19	64*
CCn1nc(-c2cccs2)nc2c(=O)n(C)c(=O)nc1-2	100*	97*	33	nt	nt
COc1cc(C(=O)N/N=C/C23CC[C@@H](O)CC2(O)CC[C@@H]2[C@@H]3CCC3(C)C(C4=CC(=O)OC4)CCC23O)ccc1O (some centres not stated)	-16	1	-15	-14	35
